From PubChem BioAssay
GLP-1R agonist – agonists of human GLP-1 receptor | P43220 | HEK293 GLP-1R CRE-luciferase, luminescence, 4-6 h; cells express a hypersensitive GLP-1R form | Potency, µM (titrated, usually from 45.6 µM), without a hit: at the top dose activation, most hits filed as activators | 0.007% of 380,000 active | AID 624172; further: % of control where 0% means no effect
GLP1R cytotox – cytotoxic in the GLP-1 receptor inverse agonist counter-screen. HEK293 cAMP-luciferase reporter cells, luminescence, 24 h. Potency, µM (titrated, usually from 38.3 µM), for inactives: top-dose activity change, negative = inhibition, hits mostly inhibitors. 0.13% of 410,000 active;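 further: loss of luciferase light is scored as toxicity; on the % scale 0 is the no-effect control and ±100 the full control effect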
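To flag toxic compounds, the library was rerun on cells for 24 hr at 37 deg C and 5% CO2. Viability-linked luminescence was captured 12 min after adding luciferase detection reagent.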
PTHR1 ag – PTHR1 (human) receptor agonism; Q03431; HEK293 GP2 PTHR1 cells, GloSensor cAMP luminescence, 1 h; Potency, µM (top dose mostly 115 µM), for inactives: at the top dose activation, most hits filed as activators; 0.075% of 410,000 active; AID 743266; further: nearly all actives have a fitted effect of over 55% in size
Target sequence (Q03431 whole entry, looked up): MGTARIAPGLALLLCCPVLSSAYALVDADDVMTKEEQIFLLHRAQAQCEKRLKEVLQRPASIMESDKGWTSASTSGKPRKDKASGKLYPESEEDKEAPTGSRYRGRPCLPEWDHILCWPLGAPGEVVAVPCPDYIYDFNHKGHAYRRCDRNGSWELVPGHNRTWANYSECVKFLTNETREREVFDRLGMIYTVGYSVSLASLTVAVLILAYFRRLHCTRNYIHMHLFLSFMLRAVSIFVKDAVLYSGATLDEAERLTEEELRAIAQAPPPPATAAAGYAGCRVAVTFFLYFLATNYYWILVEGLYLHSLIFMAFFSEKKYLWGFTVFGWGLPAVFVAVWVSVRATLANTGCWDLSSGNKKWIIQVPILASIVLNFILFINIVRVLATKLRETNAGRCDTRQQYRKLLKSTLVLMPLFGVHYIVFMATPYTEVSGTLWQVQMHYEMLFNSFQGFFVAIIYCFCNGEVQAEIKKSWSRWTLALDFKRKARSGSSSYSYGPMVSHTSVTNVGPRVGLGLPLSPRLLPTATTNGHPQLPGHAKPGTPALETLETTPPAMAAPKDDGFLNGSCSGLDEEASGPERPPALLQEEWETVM
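HEK-293-derived GP2 cells expressing PTHR1 and a GloSensor cAMP reporter, 3,000/well, plated overnight, given luciferin plus IBMX (each 0.5 mM as added) for 1 h at 37 °C, then compound for 1 h at 37 °C. Luminescence was read after 15 min at room temperature.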
GLP1R inv ag – acts as inverse agonist at human GLP-1 receptor; P43220; HEK293 GLP-1R CRE-luciferase, luminescence, 24 h; GLP-1R form is constitutively active; Potency, µM (doses to about 38.3 µM), for inactives: at the top dose activity change, negative = inhibition, hits mostly inhibitors; 1.6% of 410,000 active; further: on the % scale 0 is the no-effect control and ±100 the full control effect; nearly all actives have a fitted effect of over 55% in size
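HEK293 cells stably co-expressing constitutively active GLP-1R and a cAMP-responsive luciferase reporter were seeded in DMEM with 10% Nu serum, given compounds after 12 h, and incubated 24 h at 37 deg C. Luminescence was then read.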
* = called active by the depositor; i = inactive; ? = inconclusive; . = no result shown; [ ] = remark or other dose. In the library only some 1.7% were active in any assay of this set; here they are far more common. The call rests on the fitted dose curve; in most records, active means well fitted curve in the direction sought with a large enough effect; inconclusive means small, poorly fitted or top-dose-only effect, or another doubt; inactive means no such curve, though single readings can be large; an effect the other way counts as inactive or inconclusive. Potency means the concentration at half of the fitted maximal effect.

SMILES | GLP-1R agonist | GLP1R cytotox | PTHR1 ag | GLP1R inv ag
Cc1ccc(-c2nnc(-c3ccccc3)c(N3CCOCC3)n2)cc1 | 0% | -16% | i | 0%
O=C(NC(=S)Nc1ccccn1)c1cc(-c2ccccc2)nc2ccccc12 | -4% | 2.8µM* | -24% | 4.5µM*
CCCOc1ccc(C(=O)Nc2cc(-c3nc4ccccc4[nH]3)ccc2C)cc1 | . | -6% | -17% | 7.1µM*
C=C(C)C1CCC(C)=C1COC(=O)Nc1ccccc1 (configuration not stated) | -4% | 8% | -18% | 8.9µM*
O=[N+]([O-])c1ccc(/C=N/Nc2ncccc2[N+](=O)[O-])s1 | 0% | 1.1µM* | -18% | ?
Cc1ccc(-c2nnc(CSc3nnc(COc4ccccc4)n3-c3ccccc3)o2)cc1 | 3% | -7% | -23% | 10µM*
O=C(Cc1ccc(Br)cc1)N1CCN(c2ccccc2O)CC1 | 1% | -21% | i | 11µM*
COC(=O)c1cc2oc3ccccc3c2n1CC(=O)Nc1cc(OC)cc(OC)c1 | . | -6% | i | -9%
COC(=O)[C@@]12CCCCN1[C@H](c1ccc(-c3ccc(F)cc3)c(OC)c1)[C@@H]1C(=O)N(C)C(=O)[C@@H]12 | -1% | -14% | -13% | 10µM*
CSc1ccc(CN(C)C(=O)c2cccc(S(=O)(=O)NCc3ccccc3)c2)cc1 | 9% | -2% | -31% | 5µM*
CC(Oc1ccc(F)cc1)C(=O)Nc1nc(-c2ccccn2)cs1 (configuration not stated) | 10% | ? | i | 10µM*
O=c1c2ccccc2ncn1-c1ccc([N+](=O)[O-])cc1[N+](=O)[O-] | 0% | -24% | -15% | 5.6µM*
COc1cccc(-c2cc(C(F)(F)F)nc(NCCc3ccccc3)n2)c1 | 1% | 3% | -7% | ?
COc1cccc(Nc2c3c(nc4c(-c5ccccc5)c(C)nn24)CCC3)c1 | 2% | 2% | -17% | 5µM*
Cc1nn(-c2ccccc2)c(OC(=O)C(C)C)c1Sc1ccc(Cl)cc1 | . | -4% | -26% | ?
CN(C)CC/C=C1/c2ccccc2CS(=O)(=O)c2ccccc21 | 6% | -8% | -20% | 8%
CC(=O)Nc1ccn(C2COC(COC(=O)c3ccccc3)O2)c(=O)n1 (configuration not stated) | 8% | . | . | .
CC(C)(C)n1ncc2c(=O)n(CC(=O)NCc3ccccc3)cnc21 | -14% | ? | -15%[57.5 µM] | 4.5µM*
CCOC(=O)N1CCc2c(sc3c2c(=O)n(-c2ccc(F)cc2)c(=O)n3CC(=O)c2ccc(Cl)cc2)C1 | . | -9% | -13% | -14%
CCc1cccc(CC)c1N(COC)C(=O)Cn1c(C)nc2ccccc21 | . | 7% | -27% | 2.2µM*
Cc1c(C(=O)OC(C)C)sc(NC(=O)C2c3ccccc3Oc3ccccc32)c1C(=O)OC(C)C | . | 12% | i | 8.9µM*
CCOc1ccc(CNCc2c(C(=O)O)n(Cc3ccccc3F)c3cc(OC)ccc23)cc1 | . | -1% | -8% | 7%
O=C(Nc1ccccc1)OCCCCOC(=O)Nc1ccccc1 | -7% | -2% | -14% | -7%
Cc1ccc(S(=O)(=O)N2[C@@H](c3cccc(Cl)c3)C(C(=O)O)=CC[C@H]2c2cccs2)cc1 | -1% | -20% | -27% | ?
C#CCn1c(C2CC(=O)N(c3ccc(OCC)cc3)C2)nc2ccccc21 (configuration not stated) | . | 1% | i | 0%
SMILES | GLP-1R agonist | GLP1R cytotox | PTHR1 ag | GLP1R inv ag
CCCC1=NN(C(=O)C(=O)Nc2ccc(Br)cc2)C(O)(C(F)(F)F)C1 (configuration not stated) | 12% | ? | -34% | 7.1µM*
CCN(Cc1ccccc1)C(c1ccncc1)c1nnnn1C(C)(C)C (configuration not stated) | -7% | 1% | i | 0%
CC(C)COc1cccc(C(=O)Nc2ccc(CN3CCOCC3)cc2)c1 | 7% | -24% | -83% | 8.9µM*
O=C(Cc1ccc(Br)cc1)N1CCN(c2ccc(F)cc2)CC1 | 0% | -16% | -6%[57.5 µM] | ?
COc1cc(/C=N/NC(N)=S)ccc1OC(=O)c1ccc(C)cc1 | 1% | ? | -5%[57.5 µM] | ?
Cc1ccn2c(CC(C)(C)C)c(-c3ccc(F)cc3)nc2c1 | -4% | -11% | -90% | 7.1µM*
O=C(O)c1ccc(NC(=O)c2cc(S(=O)(=O)N3CCCCC3)c(Cl)cc2Cl)cc1 | . | 0% | ? | 6%
NC[C@@H]1O[C@H](OC2[C@@H](CO)O[C@@H](OC3[C@H](O)[C@H](N)C[C@H](N)[C@H]3OC3O[C@H](CO)[C@@H](O)[C@H](O)[C@@H]3N)[C@H]2O)C(N)[C@H](O)[C@@H]1O (some centres not stated) | -7% | . | . | .
CN1CCCN(C(=O)/C=C/c2ccc(Cl)cc2Cl)CC1 | -7% | ? | -21% | 7.9µM*
Cc1ccc(S(=O)(=O)N(C)c2ccc(C(=O)NCC(c3ccco3)N(C)C)cc2)cc1 (configuration not stated) | -3% | -16% | -3% | 7.1µM*
CN(C)c1nccc(N(Cc2ccccc2)Cc2ccccc2)c1C#N | -1% | 46% | -8% | 11µM*
CCOC(=O)COc1ccc(Br)cc1/C=C/c1[nH]c(=O)[nH]c(=O)c1[N+](=O)[O-] | -6% | ? | -19% | 10µM*
CCOC(=O)c1[nH]c2c(c1Cc1ccccc1)C(=O)CC(c1ccc(Cl)cc1)C2 (configuration not stated) | . | -5% | -3% | ?
Cc1cc(N2CCN(C)CC2)ccc1NC(=O)c1ccc(-c2ccc(Cl)cc2)o1 | 12% | ? | 3% | 11µM*
CC1=C(C(=O)Nc2ccc(Cl)cc2)C(c2ccccc2)n2ncc(C(=O)Nc3ccccc3)c2N1 (configuration not stated) | . | -10% | -7% | ?
COc1cccc(-c2nnc3n2N=C(C(C)(C)C)CS3)c1 | -18% | -22% | -9% | 11µM*
CC(C)c1nnc(N2C(=O)c3oc4ccccc4c(=O)c3C2c2ccccc2F)s1 (configuration not stated) | . | -8% | i | -2%
O=C(c1cnn2ccccc12)N(Cc1ccco1)C1CCCC1 | 18% | ? | -20% | 3.5µM*
CNC(=O)c1cc(Oc2ccc(NC(=O)c3[nH]c(-c4ccccc4)c4c3C(=O)N(C)C4=O)cc2)ccn1 | -2% | 10% | 12% | 4%
Clc1ccc2c(c1)-n1cc(-c3ccccc3)nc1CO2 | 4% | 2% | -13% | -22%
COC(=O)c1[nH]c2ccc(C)cc2c1NC(=O)CN1CCN(c2ccc(F)cc2)CC1 | 5% | -17% | -27% | 4µM*
